Test system: Vero E6 infected with SARS-CoV-2
Assay: inhibition of SARS-CoV-2 cytopathic effect; higher = more antiviral protection, active = above 15
Conditions: 48 h

Measured: inhibition of SARS-CoV-2 cytopathic effect

C[C@@H](O)[C@H]1C(=O)N2C(C(=O)[O-])=C(SC3Cn4cnc[n+]4C3)[C@H](C)[C@H]12 (stereo not given in full) [biapenem]
inactive: 1 nM -2.15% | 8.33 nM -0.04% | 100 nM 0.1% | 833.33 nM 0.63% | 10000 nM -0.14%

CN(C)[C@@H](CCOc1cccc2ccccc12)c1ccccc1 [dapoxetine]
inactive: 1 nM 1.42% | 8.33 nM 3.51% | 100 nM 1.54% | 833.33 nM 0.31% | 10000 nM 1.17%

Cc1sc(N)c(C(=O)c2cccc(C(F)(F)F)c2)c1C
inactive: 1 nM 1.09% | 8.33 nM -1.79% | 100 nM -3.31% | 833.33 nM -3.27% | 10000 nM -2.62%

CCCCCCCCCCCCCC(=O)OC(C)C [isopropyl-myristate]
inactive: 1 nM 0.54% | 8.33 nM 0.41% | 100 nM 2.06% | 833.33 nM 1.1% | 10000 nM -0.15%

C[C@]12CC[C@H]3[C@@H](CC[C@@]45O[C@@H]4C(O)=C(C#N)C[C@]35C)[C@@H]1CC[C@@H]2O [trilostane]
inactive: 1 nM 1.21% | 8.33 nM -0.28% | 100 nM -1.2% | 833.33 nM 0.24% | 10000 nM 2.15%

COc1cc(C[C@H]2c3cc(OC)c(OC)cc3CCN2C)c(Oc2cc3c(cc2OC)-c2c(OC)c(OC)cc4c2[C@H](C3)N(C)CC4)cc1OC [thaliblastine]
inactive: 1 nM 1.34% | 8.33 nM 1.21% | 100 nM -0.77% | 833.33 nM 3.94%
active: 10000 nM 45.5%

CCS(=O)(=O)N1CCC[C@@H]2CN3CCc4cc(OC)ccc4[C@@H]3C[C@@H]21
inactive: 1 nM -0.74% | 8.33 nM 1.49% | 100 nM 0.02% | 833.33 nM 5.17% | 10000 nM -0.18%

COC(=O)Nc1nc2cc(C(=O)c3cccs3)ccc2[nH]1 [nocodazole]
inactive: 1 nM 2.2% | 8.33 nM 3.05% | 100 nM 0.53% | 833.33 nM 1.99% | 10000 nM -1.47%

CCc1c(C(=O)C(N)=O)c2c(OCC(=O)O)cccc2n1Cc1ccccc1 [varespladib]
inactive: 1 nM 2.9% | 8.33 nM -0.54% | 100 nM 1.35% | 833.33 nM 1.32% | 10000 nM 0.87%

O=C(O)c1c2ccccc2cc2ccccc12 [9-anthracenecarboxylic-acid]
inactive: 1 nM -4.6% | 8.33 nM 2.11% | 100 nM 0.63% | 833.33 nM 1.03% | 10000 nM -2.02%

C/C(=N\NC(=S)N1CCC1)c1ccccn1
active: 10000 nM 20.1%
inactive: 1 nM 0.2% | 8.33 nM 0.91% | 100 nM 2.65% | 833.33 nM -1.1%

COc1cc2ncnc(Nc3ccc(O)c(Br)c3)c2cc1OC
inactive: 1 nM 0.67% | 8.33 nM -0.59% | 100 nM -3.04% | 833.33 nM -5.16% | 10000 nM -9.51%

CC(C)n1nc(C#Cc2ccccc2)c2c(N)ncnc21
inactive: 1 nM 0.9% | 8.33 nM -1.43% | 100 nM -4.23% | 833.33 nM 0.67% | 10000 nM 3.02%

Nc1nccc2c1ncn2C1C=C(CO)C(O)C1O (stereo not given) [3-deazaneplanocin-A]
inactive: 1 nM 0.46% | 8.33 nM 1.89% | 100 nM 3.16% | 833.33 nM 5.38% | 10000 nM -3.44%

CCS(=O)(=O)N(C)[C@@H]1c2cc(C#N)ccc2OC(C)(C)[C@H]1O.CCS(=O)(=O)N(C)[C@H]1c2cc(C#N)ccc2OC(C)(C)[C@@H]1O (racemic) [chromanol-(+/-)]
inactive: 1 nM -3.93% | 8.33 nM 0.47% | 100 nM -1.69% | 833.33 nM -0.89% | 10000 nM -1.62%

CC(C)c1nc(CN(C)C(=O)N[C@H](C(=O)N[C@@H](Cc2ccccc2)C[C@H](O)[C@H](Cc2ccccc2)NC(=O)OCc2cncs2)C(C)C)cs1 [Ritonavir]
inactive: 1 nM 0.39% | 8.33 nM 1.47% | 100 nM 0.46% | 833.33 nM 1.28% | 10000 nM -1.6%

CCOCCOc1ccccc1C(N)=O [etosalamide]
inactive: 1 nM -2.2% | 8.33 nM -0.59% | 100 nM -5.45% | 833.33 nM -5.67% | 10000 nM -2.33%

COc1nccnc1NS(=O)(=O)c1ccc(N)cc1 [sulfametopyrazine]
inactive: 1 nM -1.43% | 8.33 nM 0.06% | 100 nM -1.36% | 833.33 nM -2.74% | 10000 nM -0.68%
